This is a sample that favours compounds with a hit; in the whole collection about 1.1% have one here.
MazEF act: increases E. coli MazEF RNase cleavage of RNA; FAM/BHQ RNA-DNA oligo cleavage fluorescence, 5 h; activation, % at 20 µM; 0.32% of 350,000 active; AID 504720; in the data active means activation above about 50%
Target sequence (P0AE70 whole entry, looked up): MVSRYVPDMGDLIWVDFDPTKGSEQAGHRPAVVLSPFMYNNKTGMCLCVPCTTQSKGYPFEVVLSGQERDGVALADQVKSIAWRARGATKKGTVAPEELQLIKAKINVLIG
Y pestis TopoI: inhibitors of Yersinia pestis topoisomerase I | Y. pestis Topo-I cleavage product accumulation, plate reader | activity, % at 10 µM | 0.064% of 360,000 active; in the data active means activity above about 50%, passing the limit was not always enough; inconclusive means no clear call, values can overlap the other calls
PfHsp40 rescue: rescue of PfHsp40-mediated yeast toxicity. AID 504582. 0.68% of 340,000 active. growth rescue, % at 12.5 µM. S. cerevisiae expressing PfHsp40, growth rescue, ATP luminescence; in the data active means growth rescue above about 28%, passing the limit was not always enough; inconclusive means no clear call, values can overlap the other calls;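 further: yeast W303a lacking pdr1 and pdr3 grown in galactose medium; growth measured after three days at 30 °C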
BJeLR lethal: kills HRASV12-expressing BJeLR cells; BJeLR (HRASV12) viability, CellTiter-Glo ATP luminescence, 48 h; inhibition, % (no concentration beside the values); 0.17% of 300,000 active; in the data active means inhibition above about 50%; inconclusive means no clear call, values can overlap the other calls
SARS 3CLpro inh: SARS-CoV 3CLpro protease inhibition | 0.14% of 290,000 active | P0C6X7 | recombinant SARS-CoV 3CLpro, quenched FRET peptide cleavage | inhibition, % at 6 µM; in the data active means inhibition above about 12%
Mtb BioA inh: BioA (M. tuberculosis) enzyme inhibition; 0.096% of 360,000 active; purified M. tuberculosis BioA enzyme, plate reader; inhibition, % at 9.99 µM; in the data active means inhibition above about 40%; inconclusive means no clear call, values can overlap the other calls
An asterisk follows results filed as active; ? = inconclusive; · = not tested or not shown; + = active, no number.

SMILES	MazEF act	Y pestis TopoI	PfHsp40 rescue	BJeLR lethal	SARS 3CLpro inh	Mtb BioA inh
O=C(C[N+]12CC[N+](CC(=O)c3ccc(F)cc3)(CC1)CC2)c1ccc(F)cc1	4	4	0	7	7	0
CCOC(=O)/C=c1\s/c(=C\c2c(OCC)ccc3ccccc23)c(=O)n1CC(=O)NCC1CCCO1 (stereo not drawn)	-17	13	2	0	-2	·
C[C@@H]1CN([C@@H](C)CO)C(=O)Cc2cc(NC(=O)Nc3ccc4c(c3)OCO4)ccc2O[C@H]1CN(C)C(=O)Nc1ccccc1	·	·	·	·	·	4
Cc1cccc(NC(=S)N/N=C/c2ccc(Cl)c([N+](=O)[O-])c2)c1	4	-16	-1	-8	-5	-2
COc1ccc(OC)c(/C=C2\N=C(c3ccccc3)OC2=O)c1	+	8	0	2	-5	-5
COC(=O)C1Cc2ccccc2CN1C(=O)CCl (stereo not drawn)	6	0	41*	-10	2	·
CC(=O)/C=C/n1c(=S)oc2ccccc21	6	·	·	71*	9	·
Oc1c(CN2CCN(c3ccccc3)CC2)cc(Br)c2cccnc12	-2	2	1	77*	-1	0
COc1ccc(/C=C/C=O)cc1	·	·	·	·	·	-1
CC(=O)N[C@@H]1CC[C@@H](CCNC(=O)C2CCCC2)O[C@@H]1CO	·	·	·	·	·	-2
O=C(Nc1nc(-c2ccccn2)cs1)c1ccc(Br)s1	1	-11	255*	5	3	-11
COc1ccc(-c2cc(C)no2)cc1S(=O)(=O)N1CCOc2ccc(C)cc21	76*	-3	1	-12	2	-2
CC1CCc2c(sc3nc(C(C)(C)C)nc(N4CCN(C(=O)CCl)CC4)c23)C1 (stereo not drawn)	1	-1	3	85*	6	7
CCCCC(=O)NC(c1ccco1)c1cc(Cl)c2cccnc2c1O (stereo not drawn)	-1	-1	360*	4	1	·
O=C(COC(=O)c1cc(-c2cccc3ccccc23)nc2ccccc12)NC1CCS(=O)(=O)C1 (stereo not drawn)	292*	-5	-1	-3	2	·
CCOC(=O)C1CCCN(C2CC(=O)N(c3cccc(C(F)(F)F)c3)C2=O)C1 (stereo not drawn)	8	-10	44*	7	4	-1
Cc1ccc(-c2nnc(COC(=O)c3ccco3)o2)cc1	-1	4	-1	6	0	-2
O=C(CSc1cccc[n+]1[O-])Nc1ccccc1Oc1ccccc1	4	-12	90*	-7	-2	-2
Cc1ccc(N(C)S(=O)(=O)c2cc(-c3cnc(C4CC4)o3)ccc2C)cc1	-1	4	4	3	9	0
CO[C@H]1CN(C)C(=O)c2cc(NC(=O)C3CC3)ccc2OC[C@@H](C)N(C(C)=O)C[C@@H]1C	·	·	·	·	·	0
C[C@@H]1CN([C@@H](C)CO)C(=O)c2cc(NS(=O)(=O)c3ccc(F)cc3)ccc2O[C@@H](C)CCCCO[C@H]1CN(C)C(=O)C1CCCCC1	·	·	·	·	·	1
COc1ccccc1S(=O)(=O)N[C@H]1CC[C@@H](CCNC(=O)C2CCCC2)O[C@H]1CO	·	·	·	·	·	-3
C[C@H]1CCCCO[C@H](CN(C)C(=O)Nc2cccc3ccccc23)[C@@H](C)CN([C@@H](C)CO)C(=O)c2cc(NC(=O)Nc3ccccc3)ccc2O1	·	·	·	·	·	2
Oc1ccccc1-c1ccn[nH]1	4	-8	-1	·	·	-1
O=C(NC(=S)N(CCc1ccccc1)CCc1ccccc1)c1ccco1	6	10	187*	6	6	-1
SMILES	MazEF act	Y pestis TopoI	PfHsp40 rescue	BJeLR lethal	SARS 3CLpro inh	Mtb BioA inh
Cc1cc(C)c2c(N=NN(C)C)[nH]nc2n1	-1	9	68*	-4	-5	-1
O=C(Nc1cccc2ncccc12)c1ccc(Cl)cc1	110*	3	0	2	5	-1
COCC(=O)Nc1ccc2c(c1)OC[C@@H](C)N(C(=O)CC1CC1)C[C@@H](C)[C@H](OC)CN(C)C2=O	·	·	·	·	·	-1
CSc1ccc(-c2nc3cnccn3c2Nc2ccc3c(c2)OCO3)cc1	-3	4	8	-10	0	61*
O=C(N[C@H]1CC[C@H](CCNC(=O)C2CCCC2)O[C@@H]1CO)c1ccccn1	·	·	·	·	·	-1
COc1ccc(NC(=O)Nc2cccc3c2O[C@@H](CN(C)C(=O)Nc2cccc4ccccc24)[C@H](C)CN([C@@H](C)CO)C3=O)cc1	·	·	·	·	·	0
CC1CC(C)CC(C)C(O)C(C#N)=CC=CCC(C2CCCC2C(=O)O)OC(=O)CC(O)C(C)C1 (stereo not drawn)	4	4	401*	·	·	·
O=C1c2ccccc2C2(c3ccccc3)N1CCN2C(=O)C(Cl)(Cl)Cl (stereo not drawn)	2	2	122*	-1	6	1
COC(=O)C1=C(C)NC(C)=C(C(=O)OCC(C)C)C1c1ccccc1[N+](=O)[O-] (stereo not drawn)	7	12	289*	16	·	-2
CC(=O)NC(c1cccc([N+](=O)[O-])c1)c1ccc2cccnc2c1O (stereo not drawn)	4	-3	194*	35	6	0
COc1ccc(C)cc1NC(=O)COC(=O)c1ccc([N+](=O)[O-])o1	-12	-11	77*	5	-2	·
Cc1ccc(N2C(=O)c3ccccc3[C@](C)(C(=O)O)[C@@H]2c2ccc(CO)cc2)nc1	·	·	·	·	·	1
CN(C)CC(=O)Nc1ccc2c(c1)[C@H]1C[C@@H](CC(=O)N3CCOCC3)O[C@@H](CO)[C@H]1O2	·	·	·	·	·	-3
O=C(c1cc(COc2c(F)cccc2F)on1)N(Cc1ccccc1)CC1CC1	-8	64*	1	-3	3	-1
CNC[C@@H](CC1CCCCC1)NC[C@H](CC(C)C)NCCc1cccc(C(F)(F)F)c1	16	8	-1	54*	6	3
CC(CCc1ccccc1)NC(=S)NC(=O)c1ccco1 (stereo not drawn)	-2	21	4	0	-1	·
N#Cc1c(NC(=O)c2ccccc2)sc2c1CCCCC2	6	1	0	5	0	-4
O=S(=O)(c1ccc(F)cc1)c1snnc1-c1ccccc1	-2	12	11	61*	1	·
Cc1ccc(Sc2cc(C)nc(-c3ccccn3)n2)cc1	5	11	145*	13	-2	1
COC(=O)C1=C(C)N=c2s/c(=C/c3ccoc3)c(=O)n2C1c1ccccc1 (stereo not drawn)	88*	-6	2	-3	-2	-3
CNC(=O)C[C@H]1CC[C@H]2[C@@H](COC[C@@H](O)CN2C(=O)c2ccc3c(c2)OCO3)O1	·	·	·	·	·	0
CCc1sc(C(=O)Nc2ccccc2N2CCOCC2)cc1C	0	-1	107*	-1	2	·
COC(=O)CSc1nc2cc(OC)ccc2cc1C#N	203*	-3	-1	-5	-1	-1
O=C(C[C@@H]1CC[C@H](NC(=O)c2ccc(F)cc2)[C@@H](CO)O1)NCCc1ccncc1	·	·	·	·	·	3
